# A number with no mark means an inactive call. How the calls were made is not given here. Where a SMILES comes first, the peptide text is derived from it. [ ]: non-standard residue; d: D form. The star is where a group is joined. ξ: configuration not given here. Cbz = O=C(OCc1ccccc1)*; ξK = NCCCCC(N)C(=O)O
# Biological target: Pantothenate synthetase (Mycobacterium tuberculosis (strain ATCC 25618 / H37Rv)) (UniProt P9WIL5)
# Test: Recombinant Mtb pantothenate synthetase (PanC) inhibitors, coupled enzyme, confirmatory (AID 375);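 further: 0% = full reaction with vehicle and 100% = no enzyme background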
# Settings: coupled enzyme assay; at 10 µM, hits give high values
# Chain of Pantothenate synthetase (Mycobacterium tuberculosis (strain ATCC 25618 / H37Rv)) (P9WIL5 whole entry, looked up): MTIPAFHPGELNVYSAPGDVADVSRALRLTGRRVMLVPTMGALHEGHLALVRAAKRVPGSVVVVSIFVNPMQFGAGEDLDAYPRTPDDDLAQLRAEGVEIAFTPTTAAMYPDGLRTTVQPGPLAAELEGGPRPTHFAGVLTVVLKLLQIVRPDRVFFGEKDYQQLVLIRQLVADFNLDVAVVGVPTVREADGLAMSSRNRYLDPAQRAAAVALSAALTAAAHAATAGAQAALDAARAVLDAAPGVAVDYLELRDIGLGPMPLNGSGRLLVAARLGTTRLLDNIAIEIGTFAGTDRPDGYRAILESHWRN
row,Structure (SMILES),inhibition
1,COC(=O)C(CCCCNC(=O)OCc1ccccc1)NC(=O)CN (stereo not drawn) (H-Gly-[ξK](Cbz)-OMe),0%
2,CCCN1CCN(C(=O)Cn2cccc2C(=O)c2ccccc2)CC1,0%
3,CC(=O)N1CCN(c2ccc(S(=O)(=O)N3CCCCC3)cn2)CC1,0%
4,N#Cc1c(N)nc(SCc2ccncc2)c(C#N)c1-c1cccs1,11%
5,CCn1cc(C(=O)N2CCOCC2)c(=O)c2cc(S(=O)(=O)N(C)C3CCCCC3)ccc21,0%
6,CC1(C)OC(=O)C(=CNc2ccccc2F)C(=O)O1,0%
7,O=C(c1c(F)cccc1F)N(Cc1ccccn1)C1CCCC1,1%
8,O=C1c2cccnc2C(O)N1Cc1ccc(F)cc1 (stereo not drawn),9%
9,c1cncc(-c2nnc3sc(-c4ccco4)nn23)c1,0%
10,CCN(CC)CCOC(=O)c1ccc(NC(=O)COc2cc(=O)n(CC)c3ccccc23)cc1,2%
11,CCN1CCN(CCNC(=O)c2cn(C(C)c3ccccc3F)nn2)CC1 (stereo not drawn),0%
12,CCc1ccc(CNCc2cccnc2)cc1,0%
13,CC1(C)CC(=O)C=C(NCCN2CCN(C(=O)Nc3ccccc3)CC2)C1,5%
14,CC(C)(C)NC(=O)CN(C(=O)C1CSC(=O)C1)c1ccc2c(c1)OCCO2 (stereo not drawn),0%
15,COc1cccc(C(=O)Nc2ccc(N(C)C)cc2)c1OC,8%
16,Cc1nn(-c2ccccc2)c2c1C(c1c(C)[nH]c(C#N)c1C)C(C#N)=C(N)O2 (stereo not drawn),1%
17,C=CCSc1nnc2n(-c3ccccc3OC)c(=O)c3c4c(sc3n12)CCC4,0%
18,CNC(=O)C1C2C=CC3(O2)C1C(=O)N(C1CC1)C3C(=O)NCc1ccc(OC)cc1 (stereo not drawn),0%
19,C=C(c1cccc2ccccc12)P(=O)(O)O,2%
20,COc1cccc(-n2c(CNc3ccc(F)cc3)nnc2SCC(N)=O)c1,0%
21,Cc1cccn2c(=O)c3cc(C(=O)NC4CCCC4)c(=N)n(C4CCCC4)c3nc12,0%
22,CCCN1C=CC(=C2C(=O)c3ccccc3C2=O)C=C1,0%
23,Cc1ccccc1N1OC2C(=O)N(c3ccc(F)cc3)C(=O)C2C1c1ccccn1 (stereo not drawn),3%
